Our source for the growth values is PubChem BioAssay (NCI).

Compounds without any hit were thinned out: in the full panel of roughly 83,000, 20% have a hit.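 Results are percent growth after 48 hours of single-concentration exposure. 100 means growth as in untreated cells, lower positive values show inhibition; negative values down to -100 show cell death.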 A number with no mark means an inactive call. Calls of active or inactive are those of the source. The calls were made as follows: active = growth percent below 10; inactive = the rest.

Test systems include NCI-H23 lung; NCI-H322M lung; HOP-62 NSCLC; NCI-H460 lung; HOP-92 NSCLC; NCI-H522 lung; A549/ATCC NSCLC; 786-0 renal; COLO 205 colon; DU-145 prostate; K-562 leukemia; MALME-3M melanoma; MDA-MB-231 breast; RXF 393 renal; SF-268 CNS; SF-295 CNS; SF-539 CNS; UACC-257 melanoma; M14 melanoma; HCT-15 colon.
Test in all cases: NCI-60 one-dose screen, 48 h (100 = growth as untreated, 0 = no growth, -100 = all killed)
What all share (details): 10 µM unless noted

On to `COc1ccc(OC)c(NC(=O)/C(C#N)=C/c2ccco2)c1`, for which the growth was 96.6% in the assay on NCI-H23 lung; 99.8% in the assay with NCI-H322M lung; 90.8% in the assay on HOP-62 NSCLC; 107% in the assay on NCI-H460 lung; 51.1% in the assay on HOP-92 NSCLC; 45.5% in the assay on NCI-H522 lung. Moreover, the growth was 93.8% in the assay with A549/ATCC NSCLC; 100% in the assay on 786-0 renal; 92.8% with COLO 205 colon; 116% in the assay on DU-145 prostate; 88.5% in the assay on K-562 leukemia; 80.3% in the assay with MALME-3M melanoma. The growth in the assay with MDA-MB-231 breast is 85.1%; with RXF 393 renal it was 113%; with SF-268 CNS, 105%; in the assay on SF-295 CNS, 98%; with SF-539 CNS it was 94.7%; in the assay with UACC-257 melanoma, 90.7%. In addition, the growth in the assay on M14 melanoma is 99.2%; in the assay on HCT-15 colon it was 91.2%.
As to `CCOC(=O)c1ccc2[nH]c(-c3ccccc3)cc(=O)c2c1`, the growth with NCI-H23 lung was 99.7%; in the assay on NCI-H322M lung, 98.2%; with HOP-62 NSCLC it was 106%; in the assay on NCI-H460 lung, 101%; in the assay with HOP-92 NSCLC it was 92.5%; in the assay with NCI-H522 lung, 101%. Also, the growth with A549/ATCC NSCLC is 95.7%; in the assay with 786-0 renal it was 104%; in the assay on COLO 205 colon it was 109%; in the assay with DU-145 prostate, 103%; with K-562 leukemia, 97.2%; with MALME-3M melanoma it was 104%. Also, the growth in the assay with MDA-MB-231 breast is 94.5%; in the assay on RXF 393 renal, 103%; with SF-268 CNS it was 103%; in the assay on SF-295 CNS, 106%; in the assay with SF-539 CNS it was 97.2%; in the assay with UACC-257 melanoma, 98.7%. Further, the growth in the assay on M14 melanoma was 98.9%; in the assay on HCT-15 colon it was 92.8%.
Regarding `O=C(CSc1ccc2nnc(-c3cccc(F)c3)n2n1)Nc1ccc2c(c1)OCO2`, the growth in the assay on NCI-H23 lung is 76.5%; with NCI-H322M lung, 85%; in the assay on HOP-62 NSCLC, 81.4%; with NCI-H460 lung, 81.1%; in the assay with HOP-92 NSCLC, -6.23% (active); in the assay on NCI-H522 lung it was 85.4%. The growth in the assay with A549/ATCC NSCLC is 52.8%; in the assay with 786-0 renal, 93.6%; in the assay on COLO 205 colon, 112%; in the assay with DU-145 prostate, 77.1%; in the assay on K-562 leukemia, 74.2%; with MALME-3M melanoma it was 81%. Further, the growth in the assay with MDA-MB-231 breast was 48.9%; in the assay on RXF 393 renal it was 98.5%; in the assay with SF-268 CNS it was 51.3%; in the assay on SF-295 CNS it was 91.6%; in the assay on SF-539 CNS it was 84.3%; in the assay on UACC-257 melanoma it was 94.8%. For the same compound, the growth is 83.9% in the assay with M14 melanoma and 66.1% with HCT-15 colon.
On to `CCN1C(=O)N(c2ccccc2)C2Nn3c(s/c(=C4\C(=O)N(C(C)C)c5ccccc54)c3=O)=NC21` (stereo not given), for which the growth is 104% in the assay with NCI-H23 lung; 108% in the assay on NCI-H322M lung; 98.5% with HOP-62 NSCLC; 108% in the assay with NCI-H460 lung; 113% with HOP-92 NSCLC; 92.1% with NCI-H522 lung. For the same compound, the growth with A549/ATCC NSCLC was 104%; with 786-0 renal, 101%; in the assay on COLO 205 colon, 111%; in the assay with DU-145 prostate, 120%; with K-562 leukemia it was 100%; in the assay on MALME-3M melanoma, 98.7%. Moreover, the growth was 99.4% with MDA-MB-231 breast; 112% in the assay with RXF 393 renal; 98.7% in the assay on SF-268 CNS; 98.4% in the assay with SF-295 CNS; 100% in the assay on SF-539 CNS; 104% with UACC-257 melanoma. Besides, the growth in the assay on M14 melanoma was 109%; in the assay on HCT-15 colon, 108%.
Turning to `CC1=C(C(=O)OCC2CCN(C(=O)OC(C)(C)C)CC2)[C@H](c2cccc(Br)c2)C2=C(CC(C)(C)CC2=O)N1`, the growth with NCI-H23 lung was 48.4%; in the assay with NCI-H322M lung, 57.2%; in the assay on HOP-62 NSCLC, 55.7%; in the assay with NCI-H460 lung, 8.59% (active); in the assay with HOP-92 NSCLC, 61.7%; in the assay with NCI-H522 lung, 19.8%. Besides, the growth in the assay on A549/ATCC NSCLC is 17.3%; in the assay with 786-0 renal, 44.1%; in the assay on COLO 205 colon, 27.4%; with DU-145 prostate, 38.3%; in the assay with K-562 leukemia it was 15.8%; with MALME-3M melanoma, 26.1%. The growth in the assay on MDA-MB-231 breast was 46%; in the assay on RXF 393 renal, 66.3%; in the assay on SF-268 CNS it was 33.1%; with SF-295 CNS, 39.9%; in the assay with SF-539 CNS, 41.2%; with UACC-257 melanoma, 29.1%. For the same compound, the figures for the growth in the assay on M14 melanoma and with HCT-15 colon were 29.8% and 21%, respectively.
Consider `Cc1cc2c(c(C)c1Cl)C(=O)/C(=C/c1ccco1)O2`, for which the growth is 87.9% in the assay on NCI-H23 lung; 99.2% with NCI-H322M lung; 96.7% with HOP-62 NSCLC; 94.7% in the assay on NCI-H460 lung; 129% in the assay with HOP-92 NSCLC; 85.3% with NCI-H522 lung. For the same compound, the growth in the assay on A549/ATCC NSCLC was 103%; in the assay on 786-0 renal, 105%; with COLO 205 colon, 113%; in the assay with DU-145 prostate, 103%; with K-562 leukemia, 98.5%; in the assay on MALME-3M melanoma, 102%. Further, the growth is 82.3% in the assay with MDA-MB-231 breast; 124% in the assay with RXF 393 renal; 109% in the assay on SF-268 CNS; 109% in the assay with SF-295 CNS; 101% in the assay on SF-539 CNS; 97.4% with UACC-257 melanoma. The values for the growth in the assay on M14 melanoma and with HCT-15 colon were 93.2% and 70.8%, respectively.
In the case of `O=C1c2ccccc2C(=O)c2c1ccc1[nH]c(CCl)nc21`, the growth in the assay on NCI-H23 lung is 15%; with NCI-H322M lung it was 62.5%; in the assay on HOP-62 NSCLC, 25.3%; with NCI-H460 lung, 1.46% (active); with HOP-92 NSCLC, 32%; in the assay with NCI-H522 lung it was -31.5% (active). In addition, the growth was 43.8% in the assay on A549/ATCC NSCLC; 28.9% in the assay on 786-0 renal; 29.1% with COLO 205 colon; 17.1% with DU-145 prostate; 2.91% (active) in the assay on K-562 leukemia; 11.5% in the assay on MALME-3M melanoma. The growth is 37.4% with MDA-MB-231 breast; 34.7% with RXF 393 renal; 24.9% in the assay on SF-268 CNS; 65.2% in the assay on SF-295 CNS; 37.9% in the assay on SF-539 CNS; 28.8% with UACC-257 melanoma. The growth in the assay with M14 melanoma was 33.5%; in the assay with HCT-15 colon, -24.8% (active).
Consider `COC(=O)/C(CCC=C(C)C)=C1\[C@@H](OC(C)=O)C[C@@]2(C)[C@H]1C[C@@H](O)[C@H]1[C@@]3(C)CC[C@H](NCCO)[C@@H](C)[C@@H]3CC[C@@]12C`, for which the growth in the assay with NCI-H23 lung is 97.7%; in the assay with NCI-H322M lung it was 101%; in the assay on HOP-62 NSCLC, 106%; in the assay on NCI-H460 lung it was 105%; with HOP-92 NSCLC, 93.6%; in the assay on NCI-H522 lung it was 99.9%. Besides, the growth with A549/ATCC NSCLC is 109%; in the assay with 786-0 renal, 98.7%; in the assay with COLO 205 colon it was 103%; in the assay on DU-145 prostate, 104%; with K-562 leukemia it was 94.8%; in the assay with MALME-3M melanoma, 93%. In addition, the growth in the assay on MDA-MB-231 breast was 106%; with RXF 393 renal, 109%; with SF-268 CNS, 104%; in the assay with SF-295 CNS, 101%; with SF-539 CNS, 101%; in the assay on UACC-257 melanoma it was 107%. In addition, the growth is 94.2% with M14 melanoma and 103% in the assay on HCT-15 colon.
